# Test results published in PubChem BioAssay.
# Active and inactive are the calls of the source.
# How the values were obtained:
# [1] = test system: Plasmodium falciparum Sir2 (PF13_0152, Sir2A); experiment: Plasmodium falciparum Sir2A binding compounds – biochemical, small-molecule microarray, 635 nm fluorescence, primary screen (AID 1098); settings: fluorescence 635 nm, higher = more signal;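 also: score merges spot fluorescence intensity with its signal-to-noise ratio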
# [2] = probe aDKK1 binding to arrayed compounds – biochemical, biotinylated probe, 635/667 nm fluorescence, primary screen (AID 1099); settings: small-molecule microarray, higher = more signal;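 also: score merges 667nm spot fluorescence with signal to noise across triplicate slides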
# [3] = probe aCHRDL2 binding to arrayed compounds – biochemical, biotinylated probe, 635/667 nm fluorescence, primary screen (AID 1100); settings: small-molecule microarray, higher = more signal
# [4] = change in splice reporter luminescence, either direction, cell-based, HEK293, spliceosome inhibition project, primary screen (AID 1101); settings: HEK293 splicing luciferase reporter, 24 h, higher = more signal, called active from +8 up or from −8 down;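 also: HEK293 cells carrying a splicing-competent luciferase reporter gene; test concentration not given here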
# [5] = biological target: Fibroblast growth factor 10 (Homo sapiens) (UniProt O15520); experiment: compounds binding fibroblast growth factor 10 – biochemical, small-molecule microarray, 635 nm fluorescence, primary screen (AID 1102); settings: FGF10 binding, fluorescence 635 nm, higher = more signal
# Sequence of Fibroblast growth factor 10 (Homo sapiens) (O15520 whole entry, looked up): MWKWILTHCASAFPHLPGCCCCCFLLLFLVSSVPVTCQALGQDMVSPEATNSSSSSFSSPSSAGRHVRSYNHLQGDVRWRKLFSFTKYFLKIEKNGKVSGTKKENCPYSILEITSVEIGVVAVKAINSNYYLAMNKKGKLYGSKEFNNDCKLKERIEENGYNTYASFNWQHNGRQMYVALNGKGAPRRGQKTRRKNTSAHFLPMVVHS
# [6] = test system: glycogen synthase kinase-3 (GSK3A per assay name; protocol says GSK3B); experiment: compounds binding glycogen synthase kinase-3 – biochemical, small-molecule microarray, 635 nm fluorescence, GSK3A, primary screen (AID 1103); settings: fluorescence 635 nm, higher = more signal; also: the record names both GSK3A and GSK3B
# [7] = biological target: Epidermal growth factor receptor (Homo sapiens) (UniProt P00533); experiment: compounds binding epidermal growth factor receptor – biochemical, small-molecule microarray, 635 nm fluorescence, primary screen (AID 1104); settings: EGFR binding, higher = more signal;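 also: score merges 667 nm emission intensity with spot signal to noise over triplicate slides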
# Sequence of Epidermal growth factor receptor (Homo sapiens) (P00533 whole entry, looked up): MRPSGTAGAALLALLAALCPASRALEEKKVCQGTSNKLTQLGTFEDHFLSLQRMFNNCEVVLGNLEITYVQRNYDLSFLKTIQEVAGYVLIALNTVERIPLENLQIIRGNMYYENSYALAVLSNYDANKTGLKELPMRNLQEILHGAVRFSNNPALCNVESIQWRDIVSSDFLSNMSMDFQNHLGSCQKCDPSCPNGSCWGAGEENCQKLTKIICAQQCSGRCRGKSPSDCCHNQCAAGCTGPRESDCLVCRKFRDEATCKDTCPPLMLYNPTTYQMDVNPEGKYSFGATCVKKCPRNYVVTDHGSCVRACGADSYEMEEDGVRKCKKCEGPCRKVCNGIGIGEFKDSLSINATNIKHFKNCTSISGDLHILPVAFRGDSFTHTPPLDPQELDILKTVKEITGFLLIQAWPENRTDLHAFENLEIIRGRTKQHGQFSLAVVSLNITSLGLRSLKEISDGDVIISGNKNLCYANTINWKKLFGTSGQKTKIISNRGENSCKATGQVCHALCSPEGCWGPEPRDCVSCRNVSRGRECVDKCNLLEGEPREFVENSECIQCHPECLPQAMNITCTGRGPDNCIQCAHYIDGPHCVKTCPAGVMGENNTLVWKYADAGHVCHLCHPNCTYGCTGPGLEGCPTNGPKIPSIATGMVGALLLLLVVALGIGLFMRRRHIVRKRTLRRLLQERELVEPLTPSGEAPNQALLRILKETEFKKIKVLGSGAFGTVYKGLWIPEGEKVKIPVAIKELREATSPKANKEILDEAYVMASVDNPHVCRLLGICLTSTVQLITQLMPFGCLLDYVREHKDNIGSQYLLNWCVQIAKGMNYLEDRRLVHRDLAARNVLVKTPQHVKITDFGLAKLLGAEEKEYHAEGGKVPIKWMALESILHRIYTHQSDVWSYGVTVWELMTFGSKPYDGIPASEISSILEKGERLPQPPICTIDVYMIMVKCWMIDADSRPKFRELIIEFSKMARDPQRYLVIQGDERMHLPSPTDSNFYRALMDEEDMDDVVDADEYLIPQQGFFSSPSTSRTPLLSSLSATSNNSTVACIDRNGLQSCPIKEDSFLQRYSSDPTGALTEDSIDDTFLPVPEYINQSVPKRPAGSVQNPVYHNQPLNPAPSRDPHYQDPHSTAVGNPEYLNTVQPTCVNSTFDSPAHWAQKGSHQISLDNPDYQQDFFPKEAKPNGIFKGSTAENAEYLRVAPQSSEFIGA
# [8] = biological target: Follistatin-related protein 3 (Homo sapiens) (UniProt O95633); experiment: compounds binding follistatin-related protein 3 – biochemical, small-molecule microarray, 635 nm fluorescence, primary screen (AID 1105); settings: FSTL3 binding, higher = more signal;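 also: score merges emission near 667 nm and signal to noise per printed spot across three slides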
# Sequence of Follistatin-related protein 3 (Homo sapiens) (O95633 whole entry, looked up): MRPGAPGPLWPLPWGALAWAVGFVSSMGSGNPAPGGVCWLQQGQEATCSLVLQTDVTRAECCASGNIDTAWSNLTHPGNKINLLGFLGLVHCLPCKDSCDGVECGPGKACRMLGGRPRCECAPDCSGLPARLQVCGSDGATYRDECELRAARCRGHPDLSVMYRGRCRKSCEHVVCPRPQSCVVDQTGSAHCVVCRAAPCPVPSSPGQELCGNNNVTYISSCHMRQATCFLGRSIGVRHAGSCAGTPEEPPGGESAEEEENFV
# [9] = biological target: Dickkopf-related protein 1 (Homo sapiens) (UniProt O94907); experiment: small molecules binding DKK1 protein – biochemical, small-molecule microarray, 635 nm fluorescence scan, primary screen (AID 1106); settings: higher = more signal;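 also: score merges emission near 667 nm with signal to noise over three replicate slides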
# Sequence of Dickkopf-related protein 1 (Homo sapiens) (O94907 whole entry, looked up): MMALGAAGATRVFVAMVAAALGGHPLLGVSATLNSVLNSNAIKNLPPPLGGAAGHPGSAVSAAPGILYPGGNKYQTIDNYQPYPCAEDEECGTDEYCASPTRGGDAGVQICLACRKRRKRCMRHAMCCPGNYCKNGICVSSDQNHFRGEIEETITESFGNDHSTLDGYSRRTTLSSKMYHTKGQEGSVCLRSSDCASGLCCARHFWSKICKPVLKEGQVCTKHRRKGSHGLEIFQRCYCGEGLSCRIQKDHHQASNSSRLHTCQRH
# [10] = test system: Inhibin beta A chain (activin A); experiment: small molecules binding activin A – biochemical, small-molecule microarray, 635 nm fluorescence scan, primary screen (AID 1107); settings: INHBA, higher = more signal;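 also: mouse activin A protein probed at 4.33 µg/mL on printed slides; score merges bound-protein fluorescence near 667 nm with spot signal-to-noise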
# [11] = test system: Human papillomavirus type 1a protein E7 (residues 44-93); experiment: small molecules binding HPV E7 44-93 – biochemical, small-molecule microarray, residues 44-93, 635 nm fluorescence, primary screen (AID 1108); settings: fluorescence 635 nm, higher = more signal;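 also: E7 fragment applied at 1 µg/mL in TBST for 1 h at 4 C; score combines spot fluorescence with its signal to noise ratio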
# [12] = hepatitis C replication reporter changes, two-sided – Huh7 cells, luciferase reporter, HCV replication inhibitor project, primary screen (AID 1109); settings: Huh7 HCV replicon luciferase reporter, 48 h; higher = more signal;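 also: huh7 hepatoma cells harbouring a luciferase neomycin HCV replicon reporter; luciferase luminescence as measure of HCV replicon replication; test concentration not given here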
# [13] = biological target: Left-right determination factor 2 (Homo sapiens) (UniProt O00292); experiment: small molecules binding LEFTY2 protein – biochemical, small-molecule microarray, 635 nm fluorescence scan, primary screen (AID 1110); settings: higher = more signal
# Sequence of Left-right determination factor 2 (Homo sapiens) (O00292 whole entry, looked up): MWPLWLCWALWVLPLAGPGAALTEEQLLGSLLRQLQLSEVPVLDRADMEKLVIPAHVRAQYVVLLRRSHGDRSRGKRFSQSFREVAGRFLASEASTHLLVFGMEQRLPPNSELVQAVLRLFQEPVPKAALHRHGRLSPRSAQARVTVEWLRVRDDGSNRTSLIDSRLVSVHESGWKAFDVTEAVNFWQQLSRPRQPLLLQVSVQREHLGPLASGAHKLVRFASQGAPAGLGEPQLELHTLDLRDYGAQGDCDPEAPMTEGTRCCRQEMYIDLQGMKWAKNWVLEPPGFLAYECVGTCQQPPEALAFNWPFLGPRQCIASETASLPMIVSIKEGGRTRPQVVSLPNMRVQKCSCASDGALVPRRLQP
# [14] = biological target: Calmodulin-1 (Homo sapiens) (UniProt P0DP23); experiment: small molecules binding calmodulin-1 with EGTA – biochemical, small-molecule microarray, Cy5-labelled CALM1, profiling panel (AID 1111); settings: Cy5-CALM1 binding fluorescence, higher = more signal;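 also: labelled calmodulin applied in Tris saline Tween buffer holding calcium plus EGTA and DTT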
# [15] = biological target: Calmodulin-1 (Homo sapiens) (UniProt P0DP23); experiment: small molecules binding Ca-loaded calmodulin-1 – biochemical, small-molecule microarray, Cy5-labelled CALM1, plus calcium, artefact control for SMM control-protein annotation, profiling panel (AID 1112); settings: Cy5-CALM1 binding fluorescence, higher = more signal;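 also: score merges spot fluorescence with signal to noise from triplicate slides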
# [16] = probe aWnt5a binding to arrayed compounds – biochemical, biotinylated probe, 635/667 nm fluorescence, primary screen (AID 1113); settings: small-molecule microarray, higher = more signal;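 also: score merges 667 nm fluorescence intensity with signal-to-noise per printed feature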
# [17] = probe aShh binding to arrayed compounds – biochemical, biotinylated probe, 635/667 nm fluorescence, primary screen (AID 1114); settings: small-molecule microarray, higher = more signal;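 also: probe is biotin-labelled aShh protein from a stem cell growth factor screen; measures binding of labelled protein to compounds printed on the slide; score merges feature fluorescence at 667 nm with signal-to-noise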
# [18] = probe aNog binding to arrayed compounds – biochemical, biotinylated probe, 635/667 nm fluorescence, primary screen (AID 1115); settings: small-molecule microarray, higher = more signal;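 also: probe is biotinylated aNog protein used at 0.15 µg/mL for 1 h at 4 C; z-score combines 667 nm fluorescence of each spot with its signal to noise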
# [19] = biological target: Torsin-1A-interacting protein 1 (Homo sapiens) (UniProt Q5JTV8); experiment: compound microarray binding of lysate hLAP1 – cell lysate, small-molecule microarray, COS7 lysate, 635/667 nm fluorescence, primary screen (AID 1116); settings: 635 nm fluorescence, higher = more signal
# Sequence of Torsin-1A-interacting protein 1 (Homo sapiens) (Q5JTV8 whole entry, looked up): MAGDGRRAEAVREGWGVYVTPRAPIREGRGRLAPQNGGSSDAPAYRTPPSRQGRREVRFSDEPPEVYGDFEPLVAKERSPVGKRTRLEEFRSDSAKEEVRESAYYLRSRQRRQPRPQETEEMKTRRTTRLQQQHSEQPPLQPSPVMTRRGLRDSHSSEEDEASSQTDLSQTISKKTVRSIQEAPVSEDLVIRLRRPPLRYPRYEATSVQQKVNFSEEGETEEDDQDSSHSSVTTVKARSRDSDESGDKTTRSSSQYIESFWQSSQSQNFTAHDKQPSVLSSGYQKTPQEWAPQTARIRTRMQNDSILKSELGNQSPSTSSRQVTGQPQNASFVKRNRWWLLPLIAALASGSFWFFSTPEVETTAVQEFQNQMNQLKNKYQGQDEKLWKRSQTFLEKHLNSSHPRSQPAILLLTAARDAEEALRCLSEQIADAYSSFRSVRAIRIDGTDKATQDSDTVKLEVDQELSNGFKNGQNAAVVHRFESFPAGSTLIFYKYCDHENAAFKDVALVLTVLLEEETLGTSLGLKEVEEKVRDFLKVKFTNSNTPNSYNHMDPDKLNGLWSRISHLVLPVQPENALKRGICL
# [20] = biological target: Alpha-bungarotoxin (Bungarus multicinctus) (UniProt P60615); experiment: compounds binding labelled alpha-BTX control protein – biochemical, small-molecule microarray, Alexa647 label, 635/667 nm fluorescence, artefact control for SMM control protein annotation, profiling panel (AID 1117); settings: alpha-BTX-A647 binding fluorescence, higher = more signal
# Sequence of Alpha-bungarotoxin (Bungarus multicinctus) (P60615 whole entry, looked up): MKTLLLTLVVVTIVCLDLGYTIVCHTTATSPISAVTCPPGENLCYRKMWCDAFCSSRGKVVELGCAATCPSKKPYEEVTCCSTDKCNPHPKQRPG
SMILES,composite z-score [1],composite z-score [2],composite z-score [3],z-score [4],composite z-score [5],composite z-score [6],composite z-score [7],composite z-score [8],composite z-score [9],composite z-score [10],composite z-score [11],z-score [12],composite z-score [13],composite z-score [14],composite z-score [15],composite z-score [16],composite z-score [17],composite z-score [18],composite z-score [19],composite z-score [20]
O=C(NCC(F)(F)F)[C@@H]1c2ccccc2C(=O)N(Cc2ccccc2)[C@H]1c1ccc(CO)cc1,1.68,0.443,1.05,0.999 (inactive),-0.308,-0.409,-1.31,-1.12,-1.46,-0.296,0.337,-0.32,-1.78,-0.189,0.621,-0.158,-0.0849,0.0056,-0.236,-0.846
O=C1c2ccccc2[C@](Cc2ccccc2I)(C(=O)O)[C@H](c2ccc(CO)cc2)N1Cc1ccccc1C(F)(F)F,0.674,-0.483,-0.388,0.185 (inactive),-0.414,0.464,-0.709,0.19,-0.376,0.353,1.46,-0.702,-0.422,1.08,-0.604,-0.0006,-0.0382,0.689,-0.0086,1.58
C=C(CCCC)/C(=C/C[C@H](OC(C)=O)c1ccc(CO)o1)c1cc(C(=O)OC)ccc1OC,1.43,-0.0797,-0.438,-0.27 (inactive),1.25,0.469,-0.102,1.25,0.291,0.638,1.4,-1.58,0.305,0.184,-0.592,-0.101,0.0639,0.116,0.599,1.44
C=C(COC)/C(=C/C[C@H](OC(C)=O)c1ccccc1OCCO)c1cnc2ccccc2c1,0.279,-0.0732,-0.0887,0.11 (inactive),1.16,0.521,0.486,1.41,0.743,1.85,1.29,-1.57,0.425,0.177,-0.173,-0.0944,0.0756,0.226,-0.0998,0.625
COc1ccc([Si](C)(C)[C@@H]2[C@@H](CCO)O[C@]3(C(=O)N(Cc4ccc(N5C(=O)c6cccc7cccc5c67)cc4)c4ccccc43)[C@H]2C)cc1,1.03,0.0129,0.598,-1.11 (inactive),-0.66,-0.445,-1.13,-0.66,-0.674,-0.194,-1.27,-4.81,-0.983,0.424,1.09,-0.154,-0.16,0.094,-0.164,-0.0784
CC(C)N1C(=O)c2ccccc2[C@](C)(C(=O)NCCCN(C)C)[C@@H]1c1ccc(CO)cc1,0.928,0.466,0.665,-0.297 (inactive),-0.543,1.4,-0.968,-0.749,-1.78,0.814,-0.0305,-0.104,-0.553,0.0958,-0.0609,-0.152,-0.214,-0.546,4.42,1.28
COc1cc(NN2C(C(O)c3ccccc3)C=CC3C(=O)N(c4ccccc4)C(=O)C32)cc(OC)c1OC (stereo not given),1.53,0.256,0.862,-0.412 (inactive),1.28,1.14,0.257,1.47,0.0142,0.706,1.49,-1.28,0.265,1.36,-0.356,0.216,0.302,0.539,0.804,0.585
CCN(CC)c1ccc(N2CC=CC34O[C@@H]5/C=C\CCC(C)OC(=O)C5[C@H]3C(=O)N(CCCCCCO)[C@@H]4C2=O)cc1 (stereo not given in full),0.586,-0.331,0.0224,0.449 (inactive),-0.0455,-0.624,-0.782,-0.622,-0.471,1.04,-0.27,-0.693,-0.694,-0.423,-0.304,-0.13,-0.223,-0.16,0.891,-1.04
CCCC[C@H]1C[C@@H]1[C@@H]1N(P(=O)(c2ccccc2)c2ccccc2)[C@](CO)(c2ccccc2)CC12CC2,1.09,0.639,1.01,-4.35 (inactive),0.104,-0.571,-0.395,-0.177,-1.47,0.846,0.992,-2.4,-1.58,1.85,1.08,0.188,0.562,1.75,0.0187,-0.0785
CN(C)CCCC[C@@H]1NC(=O)[C@@H]2C[C@H](C(=O)NCCCCCN)[C@H](c3ccc(O)cc3)N2C1=O,0.016,0.442,0.916,-0.159 (inactive),-0.008,0.31,-0.912,-1.25,-0.722,-0.273,0.0063,0.285,-0.93,1.99,1.42,-0.208,-0.026,0.262,0.777,1.19
[N-]=[N+]=NCc1ccccc1C[C@]1(C(=O)NCc2ccccc2)COC(c2ccc(OCCCO)cc2)=N1,0.518,-0.109,0.681,-0.426 (inactive),0.447,0.431,0.0245,-0.109,-0.874,0.743,0.953,-3.59,-0.0623,0.614,0.345,0.027,0.0483,-0.415,1.04,0.188
